Assay results published in the supplement of paper PMC10121225.
Structures can show the parent of a compound that is named as a salt.
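Further: immunostained co-cultures imaged by high-content microscopy, Z-score per plate against mean and SD of 0.1% DMSO wells, compounds added on differentiation day 18, analysed day 21.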

What follows are molecules tested on hN + hpA co-culture (H1 iNGN2 human neurons + human primary astrocytes) (assay: presynaptic density (SYNAPSIN1 puncta per MAP2 neurite area), Z-score vs DMSO controls; higher = more presynaptic puncta (synapse-promoting)). Details: 3 µM; 72 h.
`CCn1c(N)c(C(=O)NC)c(=O)c2ccc(C#CC(C)(O)COC)nc21` (stereo not drawn) was tested, and the “presynaptic density (Z-score)” value was 0.325. With `Nc1nc(N)c2nc(-c3ccccc3)c(N)nc2n1` [Triamterene] the “presynaptic density (Z-score)” value was -0.407. `CC#CCn1c(N2CCC[C@@H](N)C2)nc2c1c(=O)n(Cc1nc(C)c3ccccc3n1)c(=O)n2C` [Linagliptin] was tested, and the “presynaptic density (Z-score)” value was 0.688. With `CCCCCCCCc1ccc(CCC(N)(CO)CO)cc1` [Fingolimod (FTY720) HCl] the “presynaptic density (Z-score)” value was 0.342. For `C[C@H]1COC2=C1C(=O)C(=O)c1c2ccc2c1CCCC2(C)C`, the “presynaptic density (Z-score)” value was 0.405. `O=C(Nc1ccc(S(=O)(=O)Nc2ccccc2Cl)c(Cl)c1)c1ccccn1` was tested, and the “presynaptic density (Z-score)” value was -0.71. For `O=C(NNc1ccccc1)c1ccncc1`, the “presynaptic density (Z-score)” value was -0.884. For `N#CC[C@H](C1CCCC1)n1cc(-c2ncnc3[nH]ccc23)cn1`, the “presynaptic density (Z-score)” value was 0.202. With `CC(=O)O[C@]1(C(C)=O)CC[C@H]2[C@@H]3C=C(Cl)C4=CC(=O)[C@@H]5C[C@@H]5[C@]4(C)[C@H]3CC[C@@]21C` [Cyproterone acetate] the “presynaptic density (Z-score)” value was -0.989. For `CCN(c1cc(-c2ccc(CN3CCOCC3)cc2)cc(C(=O)NCc2c(C)cc(C)[nH]c2=O)c1C)C1CCOCC1`, the “presynaptic density (Z-score)” value was -0.342. With `Cc1[nH]c(/C=C2\C(=O)Nc3ccc(S(=O)(=O)N(C)c4cccc(Cl)c4)cc32)c(C)c1C(=O)N1CCN(C)CC1` the “presynaptic density (Z-score)” value was 0.365. `C[C@@H]1CCN(C(=O)CC#N)C[C@@H]1N(C)c1ncnc2[nH]ccc12` was tested, and the “presynaptic density (Z-score)” value was -0.892. For `CC(C)C[C@H](NC(=O)CNC(=O)c1cc(Cl)ccc1Cl)B(O)O`, the “presynaptic density (Z-score)” value was -3.07. For `O=C(Nc1ccncc1)c1cc([N+](=O)[O-])ccc1Cl` [2-Chloro-5-nitro-N-4-pyridinylbenzamide], the “presynaptic density (Z-score)” value was 0.702. In the case of `NC(=O)c1cnc(NC2CCCCC2N)nc1Nc1cccc(-n2nccn2)c1` (stereo not drawn), the “presynaptic density (Z-score)” value is reported as -0.728. `Cc1nc(C(=O)NCC(=O)O)c(O)c2ccc(Oc3ccccc3)cc12` was tested, and the “presynaptic density (Z-score)” value was 0.792. For `O=C1C(=O)N(Cc2ccc(Cl)c(Cl)c2)c2ccccc21` [1-[(3 4-Dichlorophenyl)methyl]-1H-indole-2 3-dione], the “presynaptic density (Z-score)” value was -0.359. For `COc1ccc2c(c1)c(CC(=O)N1CCOCC1)c(C)n2C(=O)c1ccc(Cl)cc1`, the “presynaptic density (Z-score)” value was -0.448. `CC[C@H](NC(=O)[C@H](C)NC)C(=O)N1C[C@@H](O)C[C@H]1Cc1c(-c2[nH]c3cc(F)ccc3c2C[C@@H]2C[C@H](O)CN2C(=O)[C@H](CC)NC(=O)[C@H](C)NC)[nH]c2cc(F)ccc12` [Birinapant] was tested, and the “presynaptic density (Z-score)” value was 0.314. `CC(C)NCC(O)COc1cccc2ccccc12` (stereo not drawn) [Propranolol HCl] was tested, and the “presynaptic density (Z-score)” value was 0.278. For `CCOc1ccc(Cc2cc([C@@H]3O[C@H](CO)[C@@H](O)[C@H](O)[C@H]3O)ccc2Cl)cc1` [Dapagliflozin], the “presynaptic density (Z-score)” value was 0.756. With `CC[C@@H]1C(=O)N(C)c2cnc(Nc3ccc(C(=O)NC4CCN(C)CC4)cc3OC)nc2N1C1CCCC1` the “presynaptic density (Z-score)” value was -2.32. `O=C(Nc1ccccc1)N1CCN(c2nc(-c3ccccc3)ns2)CC1` was tested, and the “presynaptic density (Z-score)” value was -0.242. `CCCCN1CCCCC1C(=O)Nc1c(C)cccc1C` (stereo not drawn) [Bupivacaine HCl] was tested, and the “presynaptic density (Z-score)” value was -0.239. For `CC(C)(C)c1cc(NC(=O)Nc2ccc(-c3cn4c(n3)sc3cc(OCCN5CCOCC5)ccc34)cc2)no1` [AC220 (Quizartinib], the “presynaptic density (Z-score)” value was 0.214. In the case of `CN(c1ncccc1CNc1nc(Nc2ccc3c(c2)CC(=O)N3)ncc1C(F)(F)F)S(C)(=O)=O`, the “presynaptic density (Z-score)” value is reported as -0.85. With `C[C@@H]1C(=O)O[C@H]2C[C@@]34[C@H]5C[C@@H](C(C)(C)C)[C@]36[C@@H](OC(=O)[C@@H]6O)O[C@@]4(C(=O)O5)[C@]21O` the “presynaptic density (Z-score)” value was -0.498. With `O=c1cc(-c2cccc3c2Sc2ccccc2S3)oc(N2CCOCC2)c1` the “presynaptic density (Z-score)” value was -0.963. With `CC(C)NCCCn1c(Sc2cc3c(cc2I)OCO3)nc2c(N)ncnc21` the “presynaptic density (Z-score)” value was -0.039. `O=C(O)/C=C/c1ccc(Cn2ccnc2)cc1` [Ozagrel HCl] was tested, and the “presynaptic density (Z-score)” value was -0.679. For `O=C(O)Cc1cccc(OCCCN(Cc2cccc(C(F)(F)F)c2Cl)CC(c2ccccc2)c2ccccc2)c1`, the “presynaptic density (Z-score)” value was -1.54. With `Cc1ccc([C@@H]2O[C@H](CO)[C@@H](O)[C@H](O)[C@H]2O)cc1Cc1ccc(-c2ccc(F)cc2)s1` [Canagliflozin] the “presynaptic density (Z-score)” value was -0.473. `CC(C)c1cc(-c2n[nH]c(=O)n2-c2ccc3c(ccn3C)c2)c(O)cc1O` [Ganetespib (STA-9090)] was tested, and the “presynaptic density (Z-score)” value was 2.03. `CC(C=CC(=O)NO)=CC(C)C(=O)c1ccc(N(C)C)cc1` (stereo not drawn) [Trichostatin A (TSA)] was tested, and the “presynaptic density (Z-score)” value was 11.2. For `CC(C)OC(=O)C1=CN(C(=O)c2ccc(F)c(F)c2)CC(C)(C)c2c1[nH]c1ccccc21`, the “presynaptic density (Z-score)” value was -0.269. `CN[C@H]1CC[C@@H](c2ccc(Cl)c(Cl)c2)c2ccccc21` was tested, and the “presynaptic density (Z-score)” value was 1.13. `O=C(Nc1ccccc1-c1cn2c(CN3CCNCC3)csc2n1)c1cnc2ccccc2n1` was tested, and the “presynaptic density (Z-score)” value was -1.26. For `C[C@H](CS)C(=O)N1CCC[C@H]1C(=O)O` [Captopril], the “presynaptic density (Z-score)” value was -1.61.
